Shiga inhibitor: Shiga toxin inhibition; Vero cells, Shiga toxin protein synthesis inhibition reporter; inhibition, % at 38.7 µM; hit rate 9.2% among 290,000; in the data active = inhibition mostly above about 28%, no sharp cut-off; inactive = mostly below about 43%; note: 0% is about no effect
Giardia FBPA inh: Giardia lamblia aldolase inhibition; A8B2U2; purified Giardia FBPA; Potency, µM (top dose mostly 59.6 µM), for inactives: top-dose activity, negative = inhibition, most hits filed as inhibitors; hit rate 0.71% among 290,000; AID 2451; note: potency is the fitted concentration of half-maximal effect; % is set by controls: 0 for no effect and ±100 for the full control effect; nearly all actives have a fitted effect of over 55% in size
Target sequence (A8B2U2 whole entry, looked up): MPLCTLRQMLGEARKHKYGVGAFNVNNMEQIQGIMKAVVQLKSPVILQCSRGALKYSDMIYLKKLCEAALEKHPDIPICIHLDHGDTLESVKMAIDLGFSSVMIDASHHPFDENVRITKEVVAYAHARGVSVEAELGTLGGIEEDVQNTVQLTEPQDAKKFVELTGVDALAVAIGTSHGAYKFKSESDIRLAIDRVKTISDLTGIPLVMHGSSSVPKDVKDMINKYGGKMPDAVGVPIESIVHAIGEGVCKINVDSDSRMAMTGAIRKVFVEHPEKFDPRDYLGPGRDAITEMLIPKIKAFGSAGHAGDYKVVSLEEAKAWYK
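40 nM FBPA preincubated 10 min at RT with compound (up to 57.5 uM final), then substrate plus GAPDH/TPI/NAD/arsenate coupling and diaphorase/resazurin added. Fluorescence read after 20 min at RT, 525/598 nm.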
Tb PYK inh: blocks Trypanosoma brucei pyruvate kinase; Potency, µM (titrated, usually from 76.8 µM), for the others: at the top dose activity, negative = inhibition, usual class: inhibitors; TbPYK enzyme, Kinase-Glo Plus ATP luminescence, 45 min; AID 624173; Q57TT1; hit rate 0.12% among 410,000; note: potency is the fitted concentration of half-maximal effect; % is set by controls: 0 for no effect and ±100 for the full control effect; nearly all actives have a fitted effect of over 50% in size
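Quantitative HTS: titrated library compounds versus trypanosomal pyruvate kinase in TEA buffer (pH 7.2) containing KCl, MgCl2, BSA and Tween-20. Reactions were initiated with ADP, 130 uM final. Kinase-Glo Plus luminescence was read after 45 min at RT.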
LmPK inh: blocks Leishmania mexicana pyruvate kinase activity; hit rate 0.37% among 290,000; purified LmPK, Kinase-Glo ATP luminescence, 1 h; AID 1721; Q27686; Potency, µM (top dose mostly 57.5 µM), inactives show at the top dose activity change, negative = inhibition, most hits filed as inhibitors; note: potency is the fitted concentration of half-maximal effect; % is set by controls: 0 for no effect and ±100 for the full control effect
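Purified LmPK (0.1 nM) with 0.5 mM PEP and 0.1 mM ADP in imidazole buffer pH 7.2 with MgCl2/KCl, 1 h at room temperature. ATP formed was read by luciferase luminescence and normalized to no-enzyme and uninhibited controls.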
RE007 growth inh: less growth of the S. pombe RE007 Vpr strain. Potency, µM (top dose mostly 92.2 µM), inactives show top-dose activity change, negative = less growth, most hits filed as inhibitors. hit rate 0.21% among 360,000. S. pombe RE007 Vpr strain, BacTiter-Glo ATP luminescence, 24 h; active = well fitted falling curve with a large enough effect; inconclusive = small, poorly fitted or top-dose-only effect; inactive = no such curve, though single readings can be large or run the other way; note: potency is the fitted concentration of half-maximal effect; % is set by controls: 0 for no effect and ±100 for the full control effect; nearly all actives have a fitted effect of over 50% in size
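Fission yeast strain RE007, carrying one chromosomally integrated HIV-1 vpr copy, was seeded at OD 0.01 in PMG+AL medium with 23 nL pinned compound. After 24 h at 30 °C and 99% humidity, viability was read by BacTiter-Glo luminescence.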
CHX counter: counter-screen for Shiga toxin inhibitors: cycloheximide protein synthesis inhibition; max response, %; cell reporter, cycloheximide protein synthesis inhibition counterscreen; hit rate 12% among 300,000; in the data active = max response mostly above about 13%, no sharp cut-off; inactive = mostly below about 14%; note: read at 38.3 µM for the half of the compounds with a filed dose; 0% is about no effect
An asterisk follows results filed as active; ? = inconclusive; . = no result given; ! = not confirmed by another sample. The sample as a whole holds a higher share of hits than the screen did. Unless noted, calls come from the whole dose curve; as a rule, active = well fitted curve in the direction sought with a large enough effect; inconclusive = small, poorly fitted or top-dose-only effect, or another doubt; inactive = no such curve, though single readings can be large; an effect the other way counts as inactive or inconclusive.

SMILES	Shiga inhibitor	Giardia FBPA inh	Tb PYK inh	LmPK inh	RE007 growth inh	CHX counter
CCOC(=O)C(CC)n1cnc2c(nnn2-c2ccc(C)cc2)c1=O (stereo not given)	30.8	5.1%	-1.3%	-1.3%	16.2%	21.8
CN(Cc1ccccn1)C(=O)c1ccc2nc(Cc3cccc(Cl)c3)oc2c1	-18.7	.	-2.6%	-12.4%	-0.7%	12.5
CCCn1c(=O)c2sccc2n2c(CCCC(=O)N3CCN(c4ccccc4OC)CC3)nnc12	.	.	-5.8%	.	.	.
CC(C)OCCCNC(=O)CN1C(=O)c2cccnc2Sc2ccccc21	.	.	0.5%	.	.	.
O=c1oc2ccccc2cc1-c1ccccc1	42.3	4.6%	2.6%	-12.6%	-26.1%	29.7*
O=C(Nc1ccc2c(c1)OCCO2)C1CC1c1ccccc1 (stereo not given)	93.8*	-5.0%	-2.6%	-0.4%	22.7%	65.1*
Cc1ccc(C(=O)/C=C2/NC(=O)CS2)cc1	45.0*	-1.1%	-1.8%	-9.9%	-7.4%	24.8*
COc1cccc(C(=O)Nc2ccc(C(F)(F)F)n(C)c2=O)c1	50.5*	-2.2%	-11.0%	?	-14.1%	34.6*
COc1ccccc1C(=O)C1CCCN(C(=O)c2ccccc2C(C)=O)C1 (stereo not given)	48.7*	-14.3%	0.0%	-9.1%	-3.1%	32.7*
Cc1c(C=O)c(Cl)n(C)c(=O)c1C#N	-5.0	9.98µM*	-0.4%	-8.4%	2.3%	6.8
COC(=O)CNC(=O)/C=C/c1ccc(OC)cc1	56.9*	4.8%	2.0%	-6.1%	4.8%	27.4*
CC1=CC(=O)C(Sc2ccc(C)cc2)=CC1=O	.	.	7.08µM*	.	22.4µM*	.
O=C(Nc1ccccc1-c1nc2ccccc2s1)c1ccc(Br)o1	-4.8	1.2%	1.0%	-1.5%	-3.0%	1.9
COc1ccc(CC(=O)Nc2ccc(/C(C)=N\NC(=O)c3ccc(Br)o3)cc2)cc1	44.3*	-4.3%	-9.5%	0.5%	-10.0%	42.5*
CC(=O)Nc1nc(-c2cc([N+](=O)[O-])cs2)cs1	16.1	2.2%	-8.6%	-1.1%	-4.4%	-2.7
COc1ccc(/C(N)=N/OC(=O)c2ccc(OC)c([N+](=O)[O-])c2)cc1OC	3.4	4.5%	2.9%	3.4%	9.0%	-2.6
Cc1ccc(-n2nc3c(=O)n(C(C)C(=O)NCCC4=CCCCC4)nc(C)c3c2C)cc1 (stereo not given)	1.2	17.9%	3.8%	11.5%	-14.2%	8.9
CSc1cccc(NC(=O)CN2C(=O)COc3ccc(S(=O)(=O)N4CCC(C)CC4)cc32)c1	.	.	-2.3%	.	.	.
CC1(C)CN=C(Nc2ccccc2C(F)(F)F)S1	30.3	7.1%	2.0%	-1.8%	-4.3%	-0.9
O=C(CSc1nc2c(c(=O)[nH]1)CN(Cc1ccc3c(c1)OCO3)CC2)Nc1ccc(F)c(F)c1	.	.	0.6%	.	.	.
COc1cccc(OCC(=O)NNC(=O)C(=O)N2CCCC2)c1	16.4	1.5%	-10.5%	2.6%	3.6%	-2.9
O=C(CCS(=O)(=O)c1ccccc1)Nc1ccc(-c2nc3ccccc3s2)c(O)c1	47.9*	6.5%	-7.6%	0.4%	3.9%	43.6*
CC(=O)Nc1sc2c(c1C(N)=O)CCC2	-6.3	-1.3%	0.6%	-4.8%	2.1%	-3.1
COc1ccc(NC(=O)COC(=O)Cc2cccs2)cc1Cl	.	.	-8.7%	.	-7.0%	.
CC1(C)CC(=O)c2cc(OCC(=O)N3CCCCCC3)ccc2O1	80.0*	2.7%	-4.0%	-1.9%	-5.7%	56.8*
CC(NC(=O)CN(c1ccc(Cl)cc1Cl)S(=O)(=O)c1ccccc1)c1ccccc1 (stereo not given)	.	.	-8.7%	.	.	.
CCOc1ccc(-c2cc(CCCC(=O)NCCc3ccccc3)no2)cc1	52.2	4.9%	-8.9%	4.9%	-16.1%	8.4
CC1CCc2sc(C(=O)NNC(=S)NCC3CCCO3)cc2C1 (stereo not given)	8.8	-8.6%	3.1%	-7.2%	5.8%	7.1
O=c1ccn(-c2cccc(C(F)(F)F)c2)nc1-c1ccn(-c2ccccc2)n1	-18.3	31.6µM*	-2.3%	1.3%	0.0%	9.8
O=C(COc1ccc(Br)cc1CO)Nc1ccccc1F	77.4*	4.9%	-1.9%	-3.4%	12.1%	29.3*
